Assay [1] can be described thus: CCTE_Mundy_HCI_Cortical_Synap_Neur_Matur_BPCount: CCTE's Synaptogenesis and Neurite Maturation Assay in rat cortical cells for Branch Point Count, Mundy Lab (AID 2284211). The method in brief:
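Branch point number is quantified by automated imaging of fluorescently labelled neurites and synapses in rat primary cortical neurons exposed from DIV 7 to DIV 12. Activity is analysed relative to DMSO negative control.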

Assay [2] can be described thus: CCTE_Mundy_HCI_Cortical_NOG_NeuriteCount: CCTE's Neurite Outgrowth Assay in rat cortical cells for Neurite Count, Mundy Lab (AID 2284212).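 Also: cells fixed about two days after chemical exposure began.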 The method, boiled down: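 Neurite number per cell from high-content imaging of betaIII-tubulin immunostaining, with Hoechst nuclear counterstain.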
The nature of assay [3]: CCTE_Mundy_HCI_Cortical_NOG_NeuriteLength: CCTE's Neurite Outgrowth Assay in rat cortical cells for Neurite Length, Mundy Lab (AID 2284213).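 As to AC50: neurites imaged about 48 to 50 h after chemical exposure began.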 The method in brief: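 Neurite length was read by high-content imaging of βIII-tubulin-labelled neurites in rat primary cortical cultures. Activity was fitted relative to DMSO.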
Assay [4] is described as follows: CCTE_Mundy_HCI_Cortical_Synap_Neur_Matur_NeuriteLength: CCTE's Synaptogenesis and Neurite Maturation Assay in rat cortical cells for Neurite Length, Mundy Lab (AID 2284214). The method, boiled down: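 Rat primary cortical cells were plated, treated with AraC at DIV 5 to arrest glial growth, then chemical-dosed with media change at DIV 7 through DIV 12. Fixed cells stained for MAP2, synaptophysin and Hoechst; neurite length quantified by high-content imaging.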

A short description of assay [5]: CCTE_Mundy_HCI_Cortical_Synap_Neur_Matur_NeuriteSpotCountPerNeuron: CCTE's Synaptogenesis and Neurite Maturation Assay in rat cortical cells for Neurite Spot Count per Neuron Count, Mundy Lab (AID 2284215). The method, boiled down: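 Read-out: neurite-associated synaptophysin puncta per neuron, imaged by high-content analysis after MAP2, synaptophysin and Hoechst staining. Rat primary cortical cultures, dosed DIV 7 through DIV 12; DMSO served as baseline.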

The nature of assay [6]: CCTE_Mundy_HCI_Cortical_Synap_Neur_Matur_SynapseCount: CCTE's Synaptogenesis and Neurite Maturation Assay in rat cortical cells for Synapse Count, Mundy Lab (AID 2284218). The method, boiled down: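 Rat primary cortical cells in 96-well plates received AraC at DIV 5 and were dosed with chemicals at DIV 7 with media change, through DIV 12 (288.33 h). Synapses per neuron counted by high-content imaging of MAP2/synaptophysin/Hoechst staining, versus DMSO baseline.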

The nature of assay [7]: CCTE_Mundy_HCI_hN2_NOG_NeuriteCount: CCTE's Neurite Outgrowth Assay in human hN2 cells for Neurite Count, Mundy Lab (AID 2284219; active = hit-call score of the fitted dose curve at least 0.9, where 1 is the maximum). The method in brief:
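In this morphology assay, hNP1-derived neurons received test chemical 2 h post-plating and were fixed two days later in warm paraformaldehyde/sucrose containing Hoechst 33342. Neurites, labelled by rabbit anti-βIII-tubulin (1:800) and Alexa Fluor-488 (1:500), were counted automatically.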

Assay [8] in a line: CCTE_Mundy_HCI_hN2_NOG_NeuriteLength: CCTE's Neurite Outgrowth Assay in human hN2 cells for Neurite Length, Mundy Lab (AID 2284220; active = hit-call score of the fitted dose curve at least 0.9, where 1 is the maximum). The method in brief:
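Read-out is neurite length from high-content imaging of βIII-tubulin/Alexa Fluor-488-labelled neurons, referenced to DMSO controls.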

Assay [9] can be described thus: CCTE_Mundy_HCI_hN2_NOG_NeuronCount: CCTE's Neurite Outgrowth Assay in human hN2 cells for Neuron Count, Mundy Lab (AID 2284221; active = hit-call score of the fitted dose curve at least 0.9, where 1 is the maximum). The method in brief:
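Read-out is the number of betaIII-tubulin-positive neurons imaged by automated high-content analysis, with DMSO as negative control.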

A short description of assay [10]: CCTE_Mundy_HCI_Cortical_Synap_Neur_Matur_NeuriteCount: CCTE's Synaptogenesis and Neurite Maturation Assay in rat cortical cells for Neurite Count, Mundy Lab (AID 2284222).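 Also: exposure from day 7 to day 12 in vitro with readout at day 12.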 The method in brief: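 Primary rat cortical cells were plated, treated with AraC at DIV 5, then exposed to chemicals from DIV 7 through DIV 12. After fixation and immunostaining for MAP2 and synaptophysin, imaging quantified neurites, with DMSO as the negative control.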

A short description of assay [11]: CCTE_Mundy_HCI_Cortical_Synap_Neur_Matur_CellBodySpotCount: CCTE's Synaptogenesis and Neurite Maturation Assay in rat cortical cells for Cell Body Spot Count, Mundy Lab (AID 2284223). The method, boiled down: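 Read-out: cell body-associated synaptophysin puncta per neuron, imaged after MAP2, synaptophysin and Hoechst staining. Rat cortical cells, AraC DIV 5, chemical dosing DIV 7, fixation DIV 12. Activity fitted in positive direction relative to DMSO baseline.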

A short description of assay [12]: BSK_BT_PBMCCytotoxicity: PBMC Cytotoxicity Assessment in the BioMAP Diversity Plus: BT Assay (AID 2284225).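 Also: PBMC viability measured by Alamar Blue dye reduction fluorescence.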 The settings on record: primary human B cells with PBMC. The method, boiled down:
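75,000 cells/well; cpd 1 h → SEB + TSST-1 (20 ng/mL final each) → 90 h → Alamar Blue 6 h → fluor. 546/580 nm. DMSO = neg. control/baseline.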

Read-out in assay [13]: Secreted IgG (sIgG), gene 3500
Nature of the assay: BSK_BT_sIgG: BioMAP Diversity Plus: BT Assay for Secreted IgG (sIgG) Biomarker Activity (AID 2284226). The settings on record: primary human B cells with PBMC. The method in brief: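 B cells co-cultured with PBMC were dosed with chemical and secreted IgG quantified by ELISA at 24 h. Activity was fitted in the positive direction relative to DMSO as negative control and baseline.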

A short description of assay [14]: BSK_BT_Bcell_Proliferation: Viability Assessment in the BioMAP Diversity Plus: BT Assay for B cell Proliferation (AID 2284227). The settings on record: primary human B cells with PBMC. The method, boiled down:
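Read-out is absorbance at 560 nm from sulforhodamine B staining of total protein, reflecting relative cell numbers in a human B cell and PBMC co-culture after 72 h of chemical exposure. Values were referenced to DMSO.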

Read-out in assay [15]: Interleukin 6 (IL6), IL6 (gene 3569)
Nature of the assay: BSK_BT_xIL6: BioMAP Diversity Plus: BT Assay for Interleukin 6 (IL6) Biomarker Activity (AID 2284228). The settings on record: primary human B cells with PBMC. The method, boiled down: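 Readout: secreted IL-6 via Luminex xMAP multiplex, 24 h post-dosing. System: primary human B cells co-cultured with PBMC. Signal change scored relative to DMSO vehicle, positive fitting direction.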

Read-out in assay [16]: Interleukin 17A (IL17A), IL17A (gene 3605)
Nature of the assay: BSK_BT_xIL17A: BioMAP Diversity Plus: BT Assay for Interleukin 17A (IL17A) Biomarker Activity (AID 2284229). The settings on record: primary human B cells with PBMC. The method in brief: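 Luminex xMAP readout of secreted IL-17A; human B cell + PBMC co-culture; 24 h post-dose; positive-direction fit vs DMSO negative control.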

Read-out in assay [17]: Tumor necrosis factor (Homo sapiens) (UniProt P01375)
Nature of the assay: BSK_BT_xTNFa: BioMAP Diversity Plus: BT Assay for Tumor necrosis factor alpha (TNF-alpha) Biomarker Activity (AID 2284230). The settings on record: primary human B cells with PBMC. The method, boiled down: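 Human primary co-culture of B cells and peripheral blood mononuclear cells; TNF-alpha in supernatant, 24 h post-dose, Luminex multiplex; DMSO = baseline.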

Read-out in assay [18]: Vascular cell adhesion molecule 1 (VCAM1), VCAM1 (gene 7412)
The assay can be described thus: BSK_MyoF_VCAM1: BioMAP Diversity Plus: MyoF Assay for Vascular cell adhesion molecule 1 (VCAM1) Biomarker Activity (AID 2284231). The settings on record: primary human lung fibroblasts. The method, boiled down:
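MyoF system, lung fibroblasts; 24 h post-dose; VCAM-1 by ELISA; gain-of-signal fit vs DMSO baseline.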

The nature of assay [19]: TAMU_PeakParms_SingleDonor1434_Chronotropy: Texas A&M University (TAMU) 1.5-hr Human Induced Pluripotent Stem Cell (iPSC)-derived Cardiomyocytes Calcium (Ca+2) Flux Assay for Cardiotoxicity: Chronotropy (changes in peak frequency) (AID 2284217). The settings on record: actives raise or lower the signal. The method in brief:
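iPSC-CMs, donor 1434; 4 conc (0.2–100 uM), 0.5% v/v DMSO, 90 min, 37C/5% CO2; Ca2+ flux fluorescence → peak.freq.avg; peak.freq.avg = 0 dropped; bidirectional fit vs DMSO; EC05 POD.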

Assay [20] in a line: CCTE_Mundy_HCI_hNP1_Pro_ResponderAvgInten: CCTE's Proliferation Assay in human neuroprogenitor cells, Mundy Lab (AID 2284224; active = hit-call score of the fitted dose curve at least 0.9, where 1 is the maximum;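 also: human neural progenitor cells hNP1 derived from WA09 embryonic stem cells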). The method, boiled down: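 Proliferation read as average intensity of BrdU-positive cells, imaged at 26.25 h post-dosing: chemical exposure started after 40–44 h culture, BrdU during final 4 h, paraformaldehyde fixation. Positive-direction fit relative to DMSO.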

Where “and” joins values, the source holds several entries; their conditions need not be identical. Equal values may be shown once. Results filed as inconclusive are left out. Some compounds were tested as several samples or in several runs, with calls that do not always agree. Calls of active or inactive are those of the source. The calls were made as follows, unless noted: active = hit-call score of the fitted dose curve at least 0.9, where 1 is the maximum; inactive = score below 0.9.

Tumor necrosis factor (Homo sapiens), sequence (P01375 whole entry, looked up): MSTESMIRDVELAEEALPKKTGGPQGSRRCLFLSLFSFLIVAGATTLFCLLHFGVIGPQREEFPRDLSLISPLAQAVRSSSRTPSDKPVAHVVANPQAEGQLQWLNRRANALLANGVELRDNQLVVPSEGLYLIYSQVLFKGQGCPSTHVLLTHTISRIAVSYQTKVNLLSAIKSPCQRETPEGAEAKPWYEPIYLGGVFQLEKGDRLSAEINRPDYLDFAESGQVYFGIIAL

As usually defined, the AC50 is the midpoint of the concentration-response curve, whichever way the signal moves. As for `CN(Cc1cnc2nc(N)nc(N)c2n1)c1ccc(C(=O)N[C@@H](CCC(=O)O)C(=O)O)cc1`, the AC50 is 0.0449 µM (active) in assay [1]; 0.0328 µM (active) in assay [4]; 662 nM (active) and 100 nM (active) in [13]; 855 nM (active) and 43.4 nM (active) in [14]. Further, the outcome in [2], in [3], in assay [5], in [6], in assay [7] and in [8] was inactive. Besides, the compound was classed as inactive in assay [9], in assay [10], in assay [11], in assay [12], in [15] and in assay [16]. Moreover, the result in assay [17] and in assay [18] was inactive.

Take `CC[N+](CC)(CC)Cc1ccccc1`: the outcome in [12], in assay [13], in assay [14], in assay [15], in [16] and in [17] was inactive. Also, the outcome in assay [18] was inactive.

Take `CC(=O)Nc1ccc(O)cc1`: the compound was called inactive in assay [3], in assay [4], in assay [5], in assay [19], in assay [6] and in assay [7]. Moreover, the result in assay [8], in assay [11] and in [20] was inactive.

Consider `O=C(O)CCC(F)(F)C(F)(F)C(F)(F)C(F)(F)C(F)(F)C(F)(F)F`, for which the AC50 in assay [12] is 23.6 µM (active); in [13], 14 µM (active) and 36.7 µM (active); in assay [17] it was 36.5 µM (active). In addition, the result in [12], in assay [13], in assay [14], in assay [15], in assay [16] and in assay [17] was inactive. Moreover, the result in assay [18] was inactive.

In the case of `O=C1NS(=O)(=O)c2ccccc21`, the compound was classed as inactive in [2], in [3], in assay [4], in [5], in [19] and in assay [6]. In addition, the call in assay [7], in assay [8], in assay [11] and in assay [20] was inactive.

For the compound `C[C@]12CC[C@@H]3c4ccc(O)cc4CC[C@H]3[C@@H]1C[C@@H](O)[C@@H]2O`, the outcome in assay [12], in assay [13], in [14], in assay [15], in assay [16] and in assay [17] was inactive. In addition, the result in assay [18] was inactive.

`Nc1ccn([C@@H]2O[C@H](CO)[C@@H](O)C2O)c(=O)n1` (stereo not given in full): the AC50 in [3] is 5.88 µM (active); in [4] it was 17.1 µM (active); in assay [5] it was 15.9 µM (active); in [6] it was 16 µM (active); in assay [9], 1.47 µM (active); in assay [20], 0.0896 µM (active). The compound was called inactive in [7], in [8] and in [11].

`Cc1ccc(C(=O)c2ccccc2)cc1`: the outcome in assay [12], in [13], in [14], in [15], in assay [16] and in assay [17] was inactive. In addition, in assay [18], the AC50 was 31.4 µM (active).

Consider `O=C(CC(=O)C(F)(F)C(F)(F)C(F)(F)F)c1cccs1`, for which the compound was called inactive in [20] and in assay [18]. The AC50 is 45 µM (active) and 39 µM (active) in assay [12]; 19 µM (active) and 20.1 µM (active) in assay [13]; 43 µM (active) and 40.8 µM (active) in assay [14]; 29.8 µM (active) and 22.1 µM (active) in assay [15]; 30 µM (active) and 24.5 µM (active) in assay [16]; 35.6 µM (active) and 39.6 µM (active) in assay [17].
